Compound activity as filed in PubChem BioAssay.
Rows were chosen to be rich in hits. Some 9.2% of all compounds tested hit in one or more screens of this group.
NPC1 prom act – qHTS Assay for NPC1 Promoter Activators | Huh7 NPC1 promoter luciferase reporter, 24 h | Potency, µM (top dose mostly 9.22 µM), for inactives: at the highest dose activation, usual class: activators | 2.4% of 320,000 active; note: % of control where 0% means no effect; nearly all actives have a fitted effect of over 60% in size
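Compounds in DMSO were transferred onto Huh7 NPC1-luciferase reporter cells pre-incubated 2 h; after 24 h at 37 °C, Amplite reagent was dispensed and luminescence recorded 10 min later.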
SMN2 splice up – qHTS Assay for Enhancers of SMN2 Splice Variant Expression | HEK293 SMN2-luciferase splicing reporter, luminescence, 30-36 h | Potency, µM (titrated, usually from 46.1 µM), for inactives: top-dose activity change, positive = activation, hits mostly activators | 2.8% of 210,000 active; note: % of control where 0% means no effect; nearly all actives have a fitted effect of over 55% in size
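HEK293 cells carry an SMN2 […]–luciferase reporter in which exon 7 inclusion puts luciferase in frame. Cells were plated 10-12 h before compound addition, then incubated 30-36 h at 37C. ONE-Glo luminescence was read; sodium butyrate at 4.5 mM final served as control.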
FLuc modulator – qHTS profiling assay for firefly luciferase inhibitor/activator using purifed enzyme and Km concentrations of substrates (counterscreen for miR-21 project); Luciferin 4-monooxygenase (Photinus pyralis), P08659; purified FLuc, Km substrates, luminescence inhibition; Potency, µM (doses to about 57.5 µM), for the others: top-dose activity change, negative = inhibition, actives largely listed as inhibitors; 6.9% of 360,000 active; AID 588342, 2011;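 note: plate controls were vehicle for no effect and reference inhibitor for full effect; nearly all actives have a fitted effect of over 55% in size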
Target sequence (P08659 whole entry, looked up): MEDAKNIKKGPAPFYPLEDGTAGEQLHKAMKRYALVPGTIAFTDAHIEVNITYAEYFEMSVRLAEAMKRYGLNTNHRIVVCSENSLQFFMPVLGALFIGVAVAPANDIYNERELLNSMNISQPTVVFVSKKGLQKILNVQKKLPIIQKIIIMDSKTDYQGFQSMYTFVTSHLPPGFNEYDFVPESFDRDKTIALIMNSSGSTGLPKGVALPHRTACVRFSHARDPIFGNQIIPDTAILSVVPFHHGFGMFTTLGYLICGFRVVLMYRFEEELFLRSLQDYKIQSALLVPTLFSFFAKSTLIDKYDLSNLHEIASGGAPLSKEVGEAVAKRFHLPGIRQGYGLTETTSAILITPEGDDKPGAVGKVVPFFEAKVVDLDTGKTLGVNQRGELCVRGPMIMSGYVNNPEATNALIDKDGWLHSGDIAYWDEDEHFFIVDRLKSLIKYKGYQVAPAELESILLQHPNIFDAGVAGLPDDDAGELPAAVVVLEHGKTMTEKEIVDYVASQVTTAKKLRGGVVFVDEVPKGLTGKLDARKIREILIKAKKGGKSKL
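Purified P. pyralis luciferase (10nM final) with 10uM D-luciferin and 10uM ATP (Km levels) in 50mM Tris acetate pH 7.5, 10mM Mg acetate, 0.01% Tween-20, 0.05% BSA; qHTS 6-point titration, ~60 µM downward; luminescence read.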
ELG1 genotoxic – qHTS screen for small molecules that induce genotoxicity in human embryonic kidney (HEK293T) cells expressing luciferase-tagged ELG1 | 1.3% of 330,000 active | Potency, µM (top dose mostly 46 µM), without a hit: top-dose activity change, positive = activation, actives largely listed as activators | HEK293T ELG1-luciferase reporter, luminescence, 16 h | AID 504466, 2011; note: % of control where 0% means no effect; nearly all actives have a fitted effect of over 60% in size
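Luminescence read-out: rising ELG1-luciferase signal, reflecting elevated ELG1 protein under genetic stress, flags genotoxic compounds. Cells were treated for 16 hr at 37 °C before ONE-Glo detection.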
Rab9 prom act – qHTS Assay for Rab9 Promoter Activators | Huh7 Rab9 promoter-luciferase reporter, luminescence, 24 h | Potency, µM (top dose mostly 9.22 µM), inactives show at the highest dose activation, negative = inhibition, hits mostly activators | 2.8% of 320,000 active | AID 485297, 2010; note: % of control where 0% means no effect; nearly all actives have a fitted effect of over 60% in size
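Huh7 cells stably carrying a Rab9 promoter-luciferase reporter, 1500 cells per well in OP-MEM I with 10% FBS, treated with compound 24 hours at 37C. Luciferase activity read by luminescence after 10 minutes with Amplite reagent.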
ELG1 repair inh – qHTS screen for small molecules that inhibit ELG1-dependent DNA repair in human embryonic kidney (HEK293T) cells expressing luciferase-tagged ELG1; HEK293T ELG1-luciferase reporter, luminescence, 16 h; DNA damage induced by 5-fluorouridine; Potency, µM (titrated, usually from 46.1 µM), for the others: at the top dose activity change, negative = inhibition, usual class: inhibitors; 2.3% of 330,000 active; AID 504467, 2011; note: % is set by controls: 0 for no effect and ±100 for the full control effect; nearly all actives have a fitted effect of over 55% in size
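HEK293T cells expressing luciferase-tagged ELG1 (2,000/well) received 5-Fluorouridine plus compound or DMSO for 16 hr at 37 °C. Luciferase was read by ONE-Glo luminescence after 30 min at room temperature.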
Numbers without * were called inactive; ? = inconclusive; . = no result given. Calls come from the whole dose curve; as a rule, active = well fitted curve in the direction sought with a large enough effect; inconclusive = small, poorly fitted or top-dose-only effect, or another doubt; inactive = no such curve, though single readings can be large; an effect the other way counts as inactive or inconclusive. Potency is the fitted concentration of half-maximal effect.

SMILES | NPC1 prom act | SMN2 splice up | FLuc modulator | ELG1 genotoxic | Rab9 prom act | ELG1 repair inh
Cc1ccc(CN2CCC(CNC(=O)c3cnn(-c4ccccc4)c3C3CCN(C(=O)OC(C)(C)C)CC3)CC2)cc1 | . | . | -6% | . | . | .
NS(=O)(=O)c1ccc(C(=O)Nc2ccc(-c3nc4cccnc4s3)cc2)cc1 | 1.4µM* | . | 12µM* | ? | 1.4µM* | ?
Cc1cccc(C)c1NC(=O)CN(C)C(=O)CC1CC2CCC1C2 (stereo not given) | 0% | . | 5% | 3% | 11% | 27%
CCc1ccc(CN(C)Cc2nc(COc3ccccc3)no2)nc1 | 1% | 0% | -2% | -2% | -7% | 8%
CC(=O)Nc1ccc(C(=O)COC(=O)CCc2ccccc2)c(F)c1 | -1% | . | -1% | -2% | -2% | 14%
CCOC(=O)Cc1csc(NC(=O)c2c(-c3c(Cl)cccc3Cl)noc2C)n1 | -6% | 4% | 4% | -1% | -3% | -2%
O=C(COc1cccc(NC(=O)c2cccs2)c1)c1ccc(F)cc1 | 1% | -32% | 24µM* | -5% | 11% | ?
COc1ccccc1Nc1nnc(SCC2CCCCO2)s1 (stereo not given) | 3.5µM* | ? | 1.5µM* | ? | 2.5µM* | ?
Cc1ccc2nc(-c3cccc(NC(=O)c4ccc5c(c4)OCCO5)c3)oc2c1 | 11% | -13% | 9.5µM* | 12% | 5% | ?
CC(C)c1cnc2c(c1SCC(=O)Nc1cccc(F)c1)c(=O)n(C)c(=O)n2C | . | . | -11% | . | . | .
O=S(=O)(c1ccc(OCC(O)CNC23CC4CC(CC(C4)C2)C3)c(Cl)c1)N1CCOCC1 (stereo not given) | -1% | -28% | -1% | -2% | -11% | -16%
Cc1ccccc1C(=O)OCc1cc(=O)n2nc(C(C)C)sc2n1 | . | . | 17µM* | . | . | .
O=C(O)c1ccccc1SCCS(=O)(=O)c1ccc(Cl)cc1Cl | 1% | . | -15% | 0% | 3% | 0%
CC(C)NC(=O)NC(=O)CSc1nncs1 | -2% | 15% | 0% | 1% | -2% | 8%
O=C(NCCOc1ccccc1F)C1CCC(=O)N(CCc2cccc(F)c2)C1 (stereo not given) | -2% | . | -5% | -3% | 0% | -7%
Cc1cccc(N2CCN(C(=O)c3cccc(N4CCCC4=O)c3)CC2)c1C | -3% | . | 4% | -10% | -5% | ?
Cc1cc(=O)[nH]c(SCC(=O)NC2CCCc3ccccc32)n1 (stereo not given) | 1% | . | -2% | -2% | -3% | 8%
Cc1ccc(NC(=O)C(=O)NCC2CCCO2)cc1C (stereo not given) | 2.8µM* | 11µM* | ? | 8.2µM* | 1.3µM* | ?
NC(=O)C1CCN(CC(O)COCc2ccccc2Cl)CC1 (stereo not given) | 0% | . | -1% | -1% | 4% | -1%
CC(=O)N(/N=C1\Sc2ccccc2C1=O)c1ccc(C)cc1C | ? | -68% | 17µM* | 15µM* | 23% | ?
CC(C)CNC(=O)C(=O)NCC1OCCCN1S(=O)(=O)c1ccc2c(c1)OCCO2 (stereo not given) | -1% | . | 6% | 4% | 19% | -3%
Cc1ccc(C(=O)COC(=O)c2ccccc2N2C(=O)C3C4CCC(C4)C3C2=O)cc1C (stereo not given) | -3% | -10% | 12µM* | -1% | 12% | -2%
O=C(Nc1ccc(N2CCCCC2)cc1)c1ccc(F)cc1F | 0.32µM* | . | 1.3µM* | ? | 0.35µM* | ?
O=C(c1ccc2c(c1)CCCC2)N1CCN(c2nc3ccc(F)cc3s2)CC1 | . | . | -7% | . | . | .
O=C(O)c1cc(-c2cccnc2)nc2ccc(Br)cc12 | -7% | 27% | ? | -1% | -2% | -6%
COc1ccccc1-c1cc(C(=O)NCc2ccco2)no1 | 14% | 1% | 15µM* | 9% | 0% | ?
